Results filed as inconclusive are left out. Calls of active or inactive are those of the source. The call rests on the fitted dose curve; in most records, active means well fitted inhibition curve with a large enough effect; inconclusive means small, poorly fitted or top-dose-only effect; inactive means flat fitted curve, though single readings scatter. Peptide text beside a SMILES is read from it.
Experiment: qHTS profiling for inhibitors of Plasmodium falciparum proliferation (AID 504749);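 further: 0% = DMSO vehicle and full inhibition = artemisinin control; nearly all actives have a fitted effect of over 60% in size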
Details: P. falciparum in erythrocytes, SYBR Green DNA, 72 h; at 28.7 µM (top of the series); parasite line A
How it was run: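 Readout was DNA-dye fluorescence from lysed cultures, ex 485/em 535 nm. Parasitized red cells had grown 72 h with compound; data scaled between 0.29 uM artemisinin and DMSO wells and corrected using vehicle-only plates.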

activity, negative = inhibition, inactive:
CCC(C)C(=O)OC1CCC=C2C=CC(C)C(CCC3CC(O)CC(=O)O3)[C@@H]21 (some centres undefined) 6.36%
C[C@]1(c2ccccc2)OC(C(=O)O)=CC1=O 4.24%
OCC1OC([S-])[C@H](O)C(O)C1O.[Au+] (some centres undefined) -14%
COC(=O)N/N=C/C1=C[N+](=O)c2ccccc2[N+]1=O -2.61%
CN1CC(=O)N=C1N 1.94%
CNC1CC(N)[C@H](O)[C@@H](O[C@@H]2OC(CO)C3OC4(OC(C(N)CO)C(O)C(O)C4O)O[C@@H]3[C@H]2O)C1O (some centres undefined) 1.25%
CC(=O)N[C@@H]1C(O)OC(CO)C(O)C1O (some centres undefined) 3.66%
CCC(CCC(C)C1CCC2C3CC=C4CC(O)CC[C@@]4(C)C3CC[C@@]12C)C(C)C (some centres undefined) -3.58%
O=C1OC(CO)C(O)C(O)C1O (centres undefined) 11.9%
CCCC(=O)O[C@]1(C(=O)CO)CCC2[C@@H]3CCC4=CC(=O)CC[C@]4(C)C3C(O)C[C@]21C (some centres undefined) 6.2%
COC(=O)C(Cc1ccccc1)NC(=O)C(N)CC(=O)O (stereo not drawn) (H-Asp-Phe-OMe; configuration not given here) 0%
CC[C@@]12CCCN3CCc4c(n(c5ccccc45)[C@](O)(C(=O)OC)C1)C32 (some centres undefined) 4.65%
CC1(C)SC2C(N3C(=O)C(c4ccccc4)NC3(C)C)C(=O)N2C1C(=O)O (centres undefined) -1.6%
CC1CCC(C(C)C)C(=O)C1 (centres undefined) 0.527%
CC(=O)N[C@H](CC(C)C)C(=O)O -8.85%
CC(C)C1CCC(C(=O)NC(Cc2ccccc2)C(=O)O)CC1 (centres undefined) -12%
COc1ccc2cc(C(C)CO)ccc2c1 (centres undefined) 12.4%
CNC1C(OC2C(O[C@@H]3C(O)C(O)[C@@H](N=C(N)N)C(O)C3N=C(N)N)OC(C)[C@@]2(O)CO)OC(CO)C(O)C1O (some centres undefined) 9.26%
CC1C2CCC3C4CC=C5CC(N(C)C)CC[C@@]5(C)C4CC[C@@]32CN1C (some centres undefined) 2.63%
C[C@]12C=CC(=O)C=C1CCC1C2C(O)C[C@]2(C)C1CC[C@]2(O)C(=O)CO (some centres undefined) 13%
CCOC(=O)C1=CC(OC(CC)CC)C(NC(C)=O)C(N)C1 (centres undefined) 0.564%
CN(C)CCc1c[nH]c2ccc(CC3COC(=O)N3)cc12 (centres undefined) -2.15%
NCC1CCC(N)C(O[C@@H]2C(O)[C@H](O[C@H]3OC(CO)C(O)C(N)C3O)[C@@H](N)C[C@H]2N)O1 (some centres undefined) 7.73%
OCC1O[C@H](OC2C(CO)O[C@@](O)(CO)C2O)C(O)C(O)C1O (some centres undefined) 9.31%
CC1(C)OC2CO[C@]3(COS(N)(=O)=O)OC(C)(C)OC3C2O1 (some centres undefined) 6.34%
CC(=O)OC1CCC2C3CCc4cc(O)ccc4C3CCC12C (centres undefined) 6.77%
CN(C)CCCOC1C(C(O)CO)OC2OC(C)(C)O[C@@H]21 (some centres undefined) 6.96%

Same assay, conditions: P. falciparum in erythrocytes, SYBR Green DNA, 72 h; at 28.7 µM (top of the series); parasite line B

activity, negative = inhibition, inactive:
CCC(C)C(=O)OC1CCC=C2C=CC(C)C(CCC3CC(O)CC(=O)O3)[C@@H]21 (some centres undefined) -8.04%
C[C@]1(c2ccccc2)OC(C(=O)O)=CC1=O 8.18%
OCC1OC([S-])[C@H](O)C(O)C1O.[Au+] (some centres undefined) -7.29%
COC(=O)N/N=C/C1=C[N+](=O)c2ccccc2[N+]1=O -4.8%
CN1CC(=O)N=C1N 0.298%
CNC1CC(N)[C@H](O)[C@@H](O[C@@H]2OC(CO)C3OC4(OC(C(N)CO)C(O)C(O)C4O)O[C@@H]3[C@H]2O)C1O (some centres undefined) -26.8%
CC(=O)N[C@@H]1C(O)OC(CO)C(O)C1O (some centres undefined) 14.7%
CCC(CCC(C)C1CCC2C3CC=C4CC(O)CC[C@@]4(C)C3CC[C@@]12C)C(C)C (some centres undefined) 13.1%
O=C1OC(CO)C(O)C(O)C1O (centres undefined) -2.03%
CCCC(=O)O[C@]1(C(=O)CO)CCC2[C@@H]3CCC4=CC(=O)CC[C@]4(C)C3C(O)C[C@]21C (some centres undefined) 17.5%
COC(=O)C(Cc1ccccc1)NC(=O)C(N)CC(=O)O (stereo not drawn) (H-Asp-Phe-OMe; configuration not given here) 12.1%
CC[C@@]12CCCN3CCc4c(n(c5ccccc45)[C@](O)(C(=O)OC)C1)C32 (some centres undefined) -5.85%
CC1(C)SC2C(N3C(=O)C(c4ccccc4)NC3(C)C)C(=O)N2C1C(=O)O (centres undefined) 9.57%
CC1CCC(C(C)C)C(=O)C1 (centres undefined) 15.7%
CC(=O)N[C@H](CC(C)C)C(=O)O 9.6%
CC(C)C1CCC(C(=O)NC(Cc2ccccc2)C(=O)O)CC1 (centres undefined) 8.36%
COc1ccc2cc(C(C)CO)ccc2c1 (centres undefined) 6.41%
CNC1C(OC2C(O[C@@H]3C(O)C(O)[C@@H](N=C(N)N)C(O)C3N=C(N)N)OC(C)[C@@]2(O)CO)OC(CO)C(O)C1O (some centres undefined) 13.4%
CC1C2CCC3C4CC=C5CC(N(C)C)CC[C@@]5(C)C4CC[C@@]32CN1C (some centres undefined) 0.451%
C[C@]12C=CC(=O)C=C1CCC1C2C(O)C[C@]2(C)C1CC[C@]2(O)C(=O)CO (some centres undefined) 6.28%
CCOC(=O)C1=CC(OC(CC)CC)C(NC(C)=O)C(N)C1 (centres undefined) -0.576%
CN(C)CCc1c[nH]c2ccc(CC3COC(=O)N3)cc12 (centres undefined) 12.7%
NCC1CCC(N)C(O[C@@H]2C(O)[C@H](O[C@H]3OC(CO)C(O)C(N)C3O)[C@@H](N)C[C@H]2N)O1 (some centres undefined) 10.2%
OCC1O[C@H](OC2C(CO)O[C@@](O)(CO)C2O)C(O)C(O)C1O (some centres undefined) 4.3%
CC1(C)OC2CO[C@]3(COS(N)(=O)=O)OC(C)(C)OC3C2O1 (some centres undefined) 12.5%
CC(=O)OC1CCC2C3CCc4cc(O)ccc4C3CCC12C (centres undefined) 4.39%
CN(C)CCCOC1C(C(O)CO)OC2OC(C)(C)O[C@@H]21 (some centres undefined) 11.3%

— PubChem BioAssay (NCATS)
